Laboratory results: the supplement of paper PMC10849652
About 8,800 targets were measured; listed, in parts, are those with a hit and a random draw of the rest. About 0.5% of all pairs of compound and target were hits. A number with no mark means an inactive call.

What follows are targets tested with O=C(O)c1ccc2c(c1)nc(Nc1cccc(Cl)c1)c1ccncc12 [silmitasertib] (assay: log2 fold change, soluble protein after heating vs DMSO (PISA); higher = thermal stabilisation; K562 lysate, 10 uM; active = over 0.2 and 3.5 SD of the protein, either way, in both replicates (recomputed)).
Method in brief: (§1)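 The values are log-two fold changes in thermal stability compared with solvent controls and come from duplicates. They were obtained by TMTpro 16plex LC-MS/MS, with channel sums equalised, on the supernatant after 21,000xg for 90 min. That supernatant came from crude K562 extract at 1 mg/mL protein treated with 10 μM compound for 30 min, heated for 3 min across 48°C-58°C, pooled and brought to 0.5% NP-40 at 4°C.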

Sequence of UniProt Q9UL25 (Q9UL25 whole entry, looked up): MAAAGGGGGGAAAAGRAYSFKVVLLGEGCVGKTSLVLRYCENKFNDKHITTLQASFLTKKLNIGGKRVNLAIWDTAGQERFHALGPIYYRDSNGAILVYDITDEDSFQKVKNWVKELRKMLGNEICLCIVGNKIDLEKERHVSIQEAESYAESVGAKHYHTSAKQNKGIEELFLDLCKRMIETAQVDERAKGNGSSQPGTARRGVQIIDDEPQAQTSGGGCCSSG
Sequence of UniProt Q15287 (Q15287 whole entry, looked up): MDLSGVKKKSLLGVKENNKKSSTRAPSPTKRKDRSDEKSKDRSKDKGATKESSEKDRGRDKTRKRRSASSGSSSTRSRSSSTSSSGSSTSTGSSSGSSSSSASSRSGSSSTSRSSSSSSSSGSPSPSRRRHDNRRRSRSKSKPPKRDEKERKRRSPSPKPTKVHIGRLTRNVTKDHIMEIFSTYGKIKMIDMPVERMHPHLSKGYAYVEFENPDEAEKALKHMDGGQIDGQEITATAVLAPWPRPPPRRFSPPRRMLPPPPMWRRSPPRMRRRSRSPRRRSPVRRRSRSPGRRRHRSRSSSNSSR
Sequence of UniProt Q5TBB1 (Q5TBB1 whole entry, looked up): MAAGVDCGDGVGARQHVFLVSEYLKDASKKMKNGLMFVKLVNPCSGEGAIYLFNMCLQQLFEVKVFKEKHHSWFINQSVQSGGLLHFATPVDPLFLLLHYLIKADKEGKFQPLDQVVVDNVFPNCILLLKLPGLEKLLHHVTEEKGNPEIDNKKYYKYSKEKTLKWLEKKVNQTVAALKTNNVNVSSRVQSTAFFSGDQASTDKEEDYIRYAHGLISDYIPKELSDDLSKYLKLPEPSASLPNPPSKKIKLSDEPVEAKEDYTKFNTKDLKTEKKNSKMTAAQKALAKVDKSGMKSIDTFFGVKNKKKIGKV
Sequence of UniProt Q9Y225 (Q9Y225 whole entry, looked up): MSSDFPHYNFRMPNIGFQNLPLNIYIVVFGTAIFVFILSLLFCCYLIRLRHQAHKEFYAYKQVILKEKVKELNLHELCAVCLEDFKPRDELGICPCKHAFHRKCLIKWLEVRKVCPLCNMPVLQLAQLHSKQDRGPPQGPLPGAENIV
Sequence of UniProt Q7L0Q8 (Q7L0Q8 whole entry, looked up): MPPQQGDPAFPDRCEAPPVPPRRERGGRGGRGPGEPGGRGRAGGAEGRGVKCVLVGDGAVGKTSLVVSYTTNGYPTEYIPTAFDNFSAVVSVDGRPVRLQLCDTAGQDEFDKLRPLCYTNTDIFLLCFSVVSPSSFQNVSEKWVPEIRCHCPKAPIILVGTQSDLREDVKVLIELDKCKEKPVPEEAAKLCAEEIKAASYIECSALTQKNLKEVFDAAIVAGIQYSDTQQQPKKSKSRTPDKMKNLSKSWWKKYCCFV
Sequence of UniProt Q9BXT8 (Q9BXT8 whole entry, looked up): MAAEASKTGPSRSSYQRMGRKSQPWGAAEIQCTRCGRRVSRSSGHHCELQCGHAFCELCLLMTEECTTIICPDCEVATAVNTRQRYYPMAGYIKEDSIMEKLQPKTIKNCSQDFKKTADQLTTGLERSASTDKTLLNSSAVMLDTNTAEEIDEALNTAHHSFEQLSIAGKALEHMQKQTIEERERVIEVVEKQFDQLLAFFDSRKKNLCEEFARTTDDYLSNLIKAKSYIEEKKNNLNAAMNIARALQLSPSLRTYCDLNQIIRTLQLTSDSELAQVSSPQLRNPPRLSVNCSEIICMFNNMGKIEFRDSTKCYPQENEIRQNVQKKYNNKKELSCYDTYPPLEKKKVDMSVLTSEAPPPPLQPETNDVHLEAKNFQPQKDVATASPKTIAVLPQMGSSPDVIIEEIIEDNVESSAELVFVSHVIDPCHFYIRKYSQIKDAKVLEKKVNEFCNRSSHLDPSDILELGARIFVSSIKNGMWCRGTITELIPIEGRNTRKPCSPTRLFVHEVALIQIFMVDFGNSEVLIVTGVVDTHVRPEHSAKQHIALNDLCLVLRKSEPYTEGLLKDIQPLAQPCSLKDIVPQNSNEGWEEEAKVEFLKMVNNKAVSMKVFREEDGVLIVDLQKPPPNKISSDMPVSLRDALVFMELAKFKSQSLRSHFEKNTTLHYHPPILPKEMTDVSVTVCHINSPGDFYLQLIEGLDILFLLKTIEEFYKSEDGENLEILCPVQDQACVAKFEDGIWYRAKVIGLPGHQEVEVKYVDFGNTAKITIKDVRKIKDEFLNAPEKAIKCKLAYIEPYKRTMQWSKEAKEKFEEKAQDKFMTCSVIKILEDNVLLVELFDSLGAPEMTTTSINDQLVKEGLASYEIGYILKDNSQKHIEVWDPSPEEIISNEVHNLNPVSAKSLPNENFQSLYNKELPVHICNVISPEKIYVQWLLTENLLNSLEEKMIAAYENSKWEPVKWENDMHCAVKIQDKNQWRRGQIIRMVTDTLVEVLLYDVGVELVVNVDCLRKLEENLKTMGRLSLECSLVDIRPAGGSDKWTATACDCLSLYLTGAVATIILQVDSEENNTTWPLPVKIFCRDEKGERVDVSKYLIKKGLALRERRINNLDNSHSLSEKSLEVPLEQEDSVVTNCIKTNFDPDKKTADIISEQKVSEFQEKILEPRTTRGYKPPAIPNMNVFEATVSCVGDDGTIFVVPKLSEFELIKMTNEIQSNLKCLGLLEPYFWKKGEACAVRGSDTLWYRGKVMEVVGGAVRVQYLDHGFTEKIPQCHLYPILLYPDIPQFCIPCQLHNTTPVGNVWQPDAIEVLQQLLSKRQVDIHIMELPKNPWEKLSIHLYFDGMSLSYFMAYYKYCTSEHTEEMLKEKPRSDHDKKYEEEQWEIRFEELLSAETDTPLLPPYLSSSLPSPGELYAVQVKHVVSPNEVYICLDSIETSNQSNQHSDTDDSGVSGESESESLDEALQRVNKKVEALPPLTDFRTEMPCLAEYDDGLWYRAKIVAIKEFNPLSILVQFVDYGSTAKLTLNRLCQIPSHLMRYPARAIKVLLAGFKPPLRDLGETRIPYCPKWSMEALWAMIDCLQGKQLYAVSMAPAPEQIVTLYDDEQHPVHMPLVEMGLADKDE
Sequence of UniProt P40937 (P40937 whole entry, looked up): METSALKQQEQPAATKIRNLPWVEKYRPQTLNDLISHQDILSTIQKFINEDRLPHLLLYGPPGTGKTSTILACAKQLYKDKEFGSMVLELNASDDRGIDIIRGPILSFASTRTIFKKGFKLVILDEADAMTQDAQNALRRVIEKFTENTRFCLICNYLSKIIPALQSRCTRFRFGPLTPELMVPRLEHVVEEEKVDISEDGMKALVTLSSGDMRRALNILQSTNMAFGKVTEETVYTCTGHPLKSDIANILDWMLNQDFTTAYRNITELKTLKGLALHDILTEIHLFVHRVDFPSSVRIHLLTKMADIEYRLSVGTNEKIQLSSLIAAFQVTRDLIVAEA
Sequence of UniProt Q9Y6B6 (Q9Y6B6 whole entry, looked up): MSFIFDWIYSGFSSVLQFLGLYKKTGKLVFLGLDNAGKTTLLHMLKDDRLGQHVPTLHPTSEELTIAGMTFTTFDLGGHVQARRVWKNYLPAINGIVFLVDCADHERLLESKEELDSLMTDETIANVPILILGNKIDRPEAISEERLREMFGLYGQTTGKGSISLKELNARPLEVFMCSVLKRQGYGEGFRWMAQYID
Sequence of UniProt Q9HCK4 (Q9HCK4 whole entry, looked up): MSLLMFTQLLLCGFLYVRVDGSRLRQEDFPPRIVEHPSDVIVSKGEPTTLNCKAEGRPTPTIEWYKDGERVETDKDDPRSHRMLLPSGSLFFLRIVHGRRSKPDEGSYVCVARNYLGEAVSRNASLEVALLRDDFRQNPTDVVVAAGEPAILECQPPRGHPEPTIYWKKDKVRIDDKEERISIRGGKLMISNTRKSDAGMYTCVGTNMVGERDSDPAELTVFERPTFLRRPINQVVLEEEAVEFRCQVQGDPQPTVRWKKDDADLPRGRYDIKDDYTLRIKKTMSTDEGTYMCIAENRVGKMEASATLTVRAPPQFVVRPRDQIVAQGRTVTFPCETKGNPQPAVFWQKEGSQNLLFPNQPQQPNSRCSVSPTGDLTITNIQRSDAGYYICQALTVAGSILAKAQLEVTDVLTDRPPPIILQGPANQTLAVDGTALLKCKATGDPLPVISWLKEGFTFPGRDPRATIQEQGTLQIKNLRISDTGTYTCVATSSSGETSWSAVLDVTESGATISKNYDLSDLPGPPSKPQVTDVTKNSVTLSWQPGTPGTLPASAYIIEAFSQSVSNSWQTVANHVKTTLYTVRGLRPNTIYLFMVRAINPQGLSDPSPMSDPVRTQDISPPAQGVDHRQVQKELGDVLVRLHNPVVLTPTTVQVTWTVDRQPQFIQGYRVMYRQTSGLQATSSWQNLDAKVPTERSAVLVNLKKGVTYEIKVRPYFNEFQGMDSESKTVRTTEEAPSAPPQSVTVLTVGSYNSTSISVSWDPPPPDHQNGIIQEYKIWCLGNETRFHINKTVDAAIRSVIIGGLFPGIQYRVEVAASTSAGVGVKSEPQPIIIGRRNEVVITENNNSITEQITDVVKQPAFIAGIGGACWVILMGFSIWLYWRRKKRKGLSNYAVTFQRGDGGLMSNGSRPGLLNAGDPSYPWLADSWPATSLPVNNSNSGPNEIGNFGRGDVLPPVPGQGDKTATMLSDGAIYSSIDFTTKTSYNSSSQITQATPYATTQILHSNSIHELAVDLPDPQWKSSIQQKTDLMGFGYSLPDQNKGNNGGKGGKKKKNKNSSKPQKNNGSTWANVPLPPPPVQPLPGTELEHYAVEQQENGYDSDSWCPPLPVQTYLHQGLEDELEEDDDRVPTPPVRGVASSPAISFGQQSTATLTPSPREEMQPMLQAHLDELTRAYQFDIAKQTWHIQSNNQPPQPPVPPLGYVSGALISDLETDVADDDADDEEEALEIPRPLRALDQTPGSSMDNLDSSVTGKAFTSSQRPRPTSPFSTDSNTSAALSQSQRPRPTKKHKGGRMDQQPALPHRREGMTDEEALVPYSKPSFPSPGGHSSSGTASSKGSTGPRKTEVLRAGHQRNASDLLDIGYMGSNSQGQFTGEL
Sequence of UniProt Q99643 (Q99643 whole entry, looked up): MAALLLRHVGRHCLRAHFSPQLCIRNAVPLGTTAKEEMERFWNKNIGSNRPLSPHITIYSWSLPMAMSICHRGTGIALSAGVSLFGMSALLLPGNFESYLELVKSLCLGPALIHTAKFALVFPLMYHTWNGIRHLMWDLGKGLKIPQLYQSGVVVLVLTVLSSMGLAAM

Target	log2 fold change
RAD54L (UniProt Q92698)	0.065
RHOU (UniProt Q7L0Q8)	0.058
RNPC3 (UniProt Q96LT9)	0.145
RBM8A (UniProt Q9Y5S9)	0.042
RNF24 isoform 2 (UniProt Q9Y225)	-0.117
RYR1 (UniProt P21817)	-0.017
RAB21 (UniProt Q9UL25)	-0.021
SERAC1 (UniProt Q96JX3)	0.155
RPL36AL (UniProt Q969Q0)	0.011
RFC5 (UniProt P40937)	0.031
SDHC (UniProt Q99643)	0.048
SCNM1 (UniProt Q9BWG6)	-0.102
RXRA (UniProt P19793)	0.07
RNF17 (UniProt Q9BXT8)	-0.021
QSER1, A0A3B3IRW6	0.038
RTTN (UniProt Q86VV8)	0.138
RCC1 isoform 2 (UniProt P18754)	0.034
ROBO2 isoform 3 (UniProt Q9HCK4)	-0.019
RNPS1 (UniProt Q15287)	-0.093
SAR1B (UniProt Q9Y6B6)	-0.103
RNASEH2B (UniProt Q5TBB1)	0.054
RNF213, A0A0A0MTC1	0.032
SCML2 (UniProt Q9UQR0)	0.039
RAB5IF isoform 5 (UniProt Q9BUV8)	-0.007

The targets below were run with O=C1NC(=O)C(c2cnc3ccccn23)=C1c1cn2c3c(cc(F)cc13)CN(C(=O)N1CCCCC1)CC2 in the same assay as above.
Method in brief: as §1

Target	log2 fold change
RHOU (UniProt Q7L0Q8)	-0.039
RNPC3 (UniProt Q96LT9)	0.036
RUFY2 isoform 1 (UniProt Q8WXA3)	-0.129
RBM8A (UniProt Q9Y5S9)	-0.046
RNF24 isoform 2 (UniProt Q9Y225)	0.016
RYR1 (UniProt P21817)	-0.069
RAB21 (UniProt Q9UL25)	0.029
RPL36AL (UniProt Q969Q0)	0.131
RBM4 isoform 3 (UniProt Q9BWF3)	-0.099
RFC5 (UniProt P40937)	0.019
SDHC (UniProt Q99643)	-0.071
SCNM1 (UniProt Q9BWG6)	-0.082
RXRA (UniProt P19793)	-0.08
RNF17 (UniProt Q9BXT8)	-0.106
QSER1, A0A3B3IRW6	0.033
SAP30 (UniProt O75446)	-0.024
RCC1 isoform 2 (UniProt P18754)	0.051
ROBO2 isoform 3 (UniProt Q9HCK4)	-0.042
RNPS1 (UniProt Q15287)	-0.012
SAR1B (UniProt Q9Y6B6)	-0.044
RNASEH2B (UniProt Q5TBB1)	-0.064
RNF213, A0A0A0MTC1	0.007
RBM45 (UniProt Q8IUH3)	0.093
RAD17 (UniProt O75943)	-0.052
ROCK1 (UniProt Q13464)	-0.017
SCML2 (UniProt Q9UQR0)	0.037
RLIM (UniProt Q9NVW2)	0.289
